Experimental data taken from PubChem BioAssay (Tox21).
Where “and” joins values, the source holds several entries; their conditions need not be identical. Equal values may be shown once. Inconclusive results are not listed. Calls of active or inactive are those of the source. Calls follow the shape of the dose curve; as a rule, active = well fitted curve in the direction sought with a large enough effect in the repeat runs; inconclusive = weak or mixed curves; inactive = no such curve, though single readings can be large; an effect the other way counts as inactive or inconclusive.

Tests used:
[1] = qHTS RealTime-Glo MT Cell Viability Assay in HEK293 cells - 16 hour (AID 1224872); also: nearly all actives have a fitted effect of over 50% in size; also: potency is read from the fitted curve at half-maximal effect
In short: (§1)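 Homogeneous bioluminescent viability format in HEK293 cells (600 cells/well). Following 5 h at 37 C/5% CO2, 23 nL compound was pintooled; the signal was measured repeatedly during 40 h incubation.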

[2] = qHTS RealTime-Glo MT Cell Viability Assay in HepG2 cells - 8 hour (AID 1224873); also: nearly all actives have a fitted effect of over 55% in size
In short: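 HepG2 cells mixed with RealTime-Glo MT reagents (NanoLuc plus cell-permeant prosubstrate) were seeded at 600 cells/well, incubated 5 h at 37 C/5% CO2, then pinned with compounds in DMSO; nonlytic luminescence tracked viability during 40 h treatment.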

[3] = qHTS RealTime-Glo MT Cell Viability Assay in HEK293 cells - 40 hour (AID 1224874); settings: RealTime-Glo luminescence; max response: hits give low values; also: nearly all actives have a fitted effect of over 50% in size; also: potency is read from the fitted curve at half-maximal effect
In short: (§2)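 Nonlytic bioluminescent viability monitoring. HEK293 at 600 cells/well with reagent; 5 h settle; compound transfer by pintool; plates held at 37 C and read at set time points.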

[4] = A CellTox Green Cytotoxicity Assay to monitor cytotoxicity in HepG2 cells - 16 hour (AID 1224876); also: nearly all actives have a fitted effect of over 45% in size; also: potency is read from the fitted curve at half-maximal effect
In short: (§3)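 Real-time, homogeneous cytotoxicity readout: dead-cell DNA staining by CellTox Green in HepG2 monolayers, fluorescence measured at timed intervals up to 40 h of continuous compound exposure.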

[5] = qHTS RealTime-Glo MT Cell Viability Assay in HepG2 cells - 32 hour (AID 1224877); also: nearly all actives have a fitted effect of over 55% in size
In short: (§4)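 Cell number in HepG2 cultures estimated from NanoLuc luminescence generated by metabolic reduction of a prosubstrate by living cells. The homogeneous, nonlytic format allowed repeated reads at 0, 8, 16, 24, 32 and 40 h of compound exposure.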

[6] = A CellTox Green Cytotoxicity Assay to monitor cytotoxicity in HepG2 cells - 24 hour (AID 1224878); also: nearly all actives have a fitted effect of over 45% in size; also: potency is read from the fitted curve at half-maximal effect
In short: as §3

[7] = A CellTox Green Cytotoxicity Assay to monitor cytotoxicity in HepG2 cells - 40 hour (AID 1224879); also: nearly all actives have a fitted effect of over 40% in size; also: potency is read from the fitted curve at half-maximal effect
In short: as §3

[8] = qHTS RealTime-Glo MT Cell Viability Assay in HEK293 cells - 0 hour (AID 1224880); also: top concentration of the series differs between compounds; nearly all actives have a fitted effect of over 45% in size
In short: as §2

[9] = A CellTox Green Cytotoxicity Assay to monitor cytotoxicity in HepG2 cells - 0 hour (AID 1224882); also: nearly all actives have a fitted effect of over 35% in size
In short: as §3

[10] = A CellTox Green Cytotoxicity Assay to monitor cytotoxicity in HepG2 cells - 32 hour (AID 1224883); also: nearly all actives have a fitted effect of over 50% in size; also: potency is read from the fitted curve at half-maximal effect
In short: as §3

[11] = qHTS RealTime-Glo MT Cell Viability Assay in HepG2 cells - 16 hour (AID 1224885); also: nearly all actives have a fitted effect of over 50% in size
In short: as §4

[12] = qHTS RealTime-Glo MT Cell Viability Assay in HEK293 cells - 8 hour (AID 1224887)
In short: as §2

[13] = qHTS RealTime-Glo MT Cell Viability Assay in HepG2 cells - 0 hour (AID 1224889); also: nearly all actives have a fitted effect of over 50% in size
In short: as §4

[14] = A CellTox Green Cytotoxicity Assay to monitor cytotoxicity in HepG2 cells - 8 hour (AID 1224890); also: nearly all actives have a fitted effect of over 45% in size; also: potency is read from the fitted curve at half-maximal effect
In short: as §3

[15] = qHTS assay to identify small molecule antagonists of the estrogen receptor alpha (ER-alpha) signaling pathway using the BG1 cell line in the presence of 0.1 nM 17-beta-estradiol - cell viability counter screen (AID 1259241); also: nearly all actives have a fitted effect of over 40% in size
In short: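 VM7Luc4E2 cells (endogenous full-length ER-alpha, 4xERE-luciferase), cultured 5 days in charcoal-stripped serum, exposed to compounds with 0.1 nM 17beta-estradiol (final) for 22 hr at 37C. Viability read in same wells as live-cell protease fluorescence after 30 min.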

[16] = A CellTox Green Cytotoxicity Assay to monitor cytotoxicity in HEK293 cells - 24 hour (AID 1224875)
In short: (§5)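 Cytotoxicity was tracked continuously in HEK293 cells by a DNA-binding dye excluded from viable cells. Compounds were transferred in DMSO 5 h after seeding; fluorescence was recorded at intervals up to 40 h.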

[17] = A CellTox Green Cytotoxicity Assay to monitor cytotoxicity in HEK293 cells - 32 hour (AID 1224881); also: nearly all actives have a fitted effect of over 40% in size; also: potency is read from the fitted curve at half-maximal effect
In short: as §5

[18] = A CellTox Green Cytotoxicity Assay to monitor cytotoxicity in HEK293 cells - 8 hour (AID 1224884); also: nearly all actives have a fitted effect of over 35% in size; also: potency is read from the fitted curve at half-maximal effect
In short: as §5

[19] = qHTS RealTime-Glo MT Cell Viability Assay in HEK293 cells - 24 hour (AID 1224886)
In short: as §1

[20] = A CellTox Green Cytotoxicity Assay to monitor cytotoxicity in HEK293 cells - 16 hour (AID 1224888); also: nearly all actives have a fitted effect of over 35% in size
In short: as §5
% is scaled to controls: 0 for no effect and ±100 for the full control effect.

Nc1nccs1
inactive: Potency [1] | Potency [2] | max response [3] -15.6% | Potency [4] | Potency [5] | Potency [6] | Potency [7] | Potency [8] | Potency [9] | Potency [10] | Potency [11] | Potency [12] | Potency [13] | Potency [14] | Potency [15]

O=C(O)c1snc(Cl)c1Cl
inactive: Potency [1] | Potency [2] | max response [3] 13.2% | Potency [16] | Potency [6] | Potency [7] | Potency [8] | Potency [17] | Potency [9] | Potency [10] | Potency [18] | Potency [11] | Potency [19] | Potency [12] | Potency [20] | Potency [13] | Potency [14] | Potency [15]

CC(C)c1nnc2ccc(-c3ocnc3-c3cc(F)ccc3F)cn12
inactive: Potency [2] | Potency [4] | Potency [5] | Potency [6] | Potency [8] | Potency [17] | Potency [9] | Potency [10] | Potency [18] | Potency [11] | Potency [20] | Potency [13] | Potency [14] | Potency [15]
active: Potency [1] 17.4 µM | Potency [3] 19.5 µM

OC/C(Br)=C(\Br)CO
inactive: Potency [1] | Potency [2] | max response [3] 0.37% | Potency [4] | Potency [5] | Potency [6] | Potency [7] | Potency [8] | Potency [9] | Potency [10] | Potency [18] | Potency [11] | Potency [19] | Potency [20] | Potency [13] | Potency [14]

Cc1cnc(C)c(C)n1
inactive: Potency [1] | Potency [2] | max response [3] -11.2% | Potency [4] | Potency [5] | Potency [6] | Potency [7] | Potency [8] | Potency [17] | Potency [9] | Potency [10] | Potency [11] | Potency [12] | Potency [13] | Potency [14] | Potency [15]
active: Potency [18] 51.3 µM

Cc1cc(O)c(C(C)C)cc1Cl
inactive: Potency [1] | Potency [2] | max response [3] -23.1% and 3.73% | Potency [5] | Potency [8] | Potency [9] | Potency [18] | Potency [11] | Potency [19] | Potency [12] | Potency [20] | Potency [13] | Potency [15]
active: Potency [4] 24.5 µM | Potency [6] 27.5 µM | Potency [7] 34.7 µM | Potency [17] 38.9 µM | Potency [10] 34.7 µM | Potency [14] 43.6 µM

O=C(O)c1cccc(O)c1
inactive: Potency [1] | Potency [2] | max response [3] 8.08% | Potency [4] | Potency [5] | Potency [6] | Potency [7] | Potency [8] | Potency [17] | Potency [9] | Potency [10] | Potency [18] | Potency [11] | Potency [19] | Potency [20] | Potency [13] | Potency [14] | Potency [15]
